Among all 16,000 compounds or so, about 5,100 (32%) were called active. Roughly 25% stayed inconclusive and do not appear here. Calls come from the whole dose curve; as a rule, active = well fitted curve in the direction sought with a large enough effect; inconclusive = small, poorly fitted or top-dose-only effect, or effect the other way; inactive = no such curve, though single readings can be large or run the other way. The list shows a part of the results.
% is set by controls: 0 for no effect and ±100 for the full control effect.

Cytochrome P450 3A4 (Homo sapiens), sequence (P08684 whole entry, looked up): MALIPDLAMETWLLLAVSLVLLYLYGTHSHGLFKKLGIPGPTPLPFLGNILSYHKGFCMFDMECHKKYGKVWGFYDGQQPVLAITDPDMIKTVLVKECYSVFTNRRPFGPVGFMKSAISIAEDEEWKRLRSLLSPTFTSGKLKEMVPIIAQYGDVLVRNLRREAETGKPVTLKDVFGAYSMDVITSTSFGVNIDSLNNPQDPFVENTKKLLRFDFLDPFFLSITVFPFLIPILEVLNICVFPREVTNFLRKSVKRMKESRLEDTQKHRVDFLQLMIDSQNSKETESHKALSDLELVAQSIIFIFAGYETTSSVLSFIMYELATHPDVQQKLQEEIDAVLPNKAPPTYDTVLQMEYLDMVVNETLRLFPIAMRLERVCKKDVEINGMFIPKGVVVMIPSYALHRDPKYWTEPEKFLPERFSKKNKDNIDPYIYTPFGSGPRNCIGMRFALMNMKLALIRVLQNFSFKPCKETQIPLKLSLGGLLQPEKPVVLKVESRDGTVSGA

The target of the assay is Cytochrome P450 3A4 (Homo sapiens) (UniProt P08684). Put plainly: Cytochrome panel assay with activity outcomes. The note with it: recombinant CYP, pro-luciferin dealkylation, luminescence, p450-cyp3a4; series mostly up to 57.1 µM; activity, negative = inhibition: at the top concentration. As for the experimental part:
The P450 gene superfamily is involved in the metabolism and clearance of xenobiotics. This assay used various human CYP P450 isozymes to measure the dealkylation of various pro-luciferin substrates to luciferin. The luciferin is then measured by luminescence after the addition of a luciferase detection reagent. Pro-luciferin substrate concentration in the assay was equal to its KM for its CYP P450 isozyme. Inhibitors and some substrates limit the production of luciferin, and decrease measured luminescence.
NCGC Assay Protocol Summary:
1, Reagent, 2 uL, Isozyme and Pro-Luciferin
2, Library compounds, 23 nl, 40 uM to 0.24 nM dilution series
3, Controls, 23 nl, Isozyme specific inhibitor
4, Reagent, 2 uL, NADPH regeneration solution
5, Incubation time, 60 min, Isozyme specific temperature
6, Reagent, 4ul, Detection reagent
7, Incubation time, 20 min, Isozyme specific temperature
8, Detection, 1 sec, ViewLux luminescent read
The luciferase-based P450-GloTM Screening Systems were obtained from Promega (Madison, WI) for CYP 1A2 (V9770), CYP 2C9 (V9790), CYP2 C19 (V9880), CYP 2D6 (V9890), and CYP 3A4 Luciferin-PPXE (V9910) and were adapted for 1,536-well microplates and an automated protocol. The control compounds furafylline for 1A2 (F124), sulfaphenazole for CYP 2C9 (S0758), ketoconazole for CYP 2C19 (K1003), quinidine for 2D6 (Q3625), and ketoconazole for 3A4 (K1003) were purchased from Sigma Aldrich (St. Louis, MO). Recombinant P450 enzymes were obtained from baculovirus constructs expressed in insect cells (BD/Gentest).
Medium-binding white solid Kalypsys plates used. Mixtures kept on ice. 1A2: 10 nM 1A2, 100 uM Luc-ME, 100 mM KPO4; 2C9: 10 nM 2C9, 100 uM Luc-H, 25 mM KPO4; 2C19: 5 nM 2C19, 10 uM Luc-H EGE, 50 mM KPO4; 2D6: 5 nM 2D6, 30 uM Luc-ME EGE, 100 mM KPO4; 3A4: 10 nM, 25 uM Luc-PPXE. All amounts are reflected in their final concentration, working concentration is 2x.
NADPH regeneration solution: 1.3 mM NADP+, 3.3 mM glucose-6-phosphate, 3.3 mM MgCl2, 0.4 U/mL glucose-6-phosphate dehydrogenase for all isozymes, 200 mM KPO4 for 3A4. Mixture prepared at RT but kept on ice during automated run.
RT incubation in auxilliary plate hotel for 1A2, 2D6, and 3A4; 37C for 2C9 and 2C19.
Keywords: P450, CYP1A2, CYP2C19, CYP2C9, CYP2D6, CYP3A4, Luciferase, MLSMR, MLSCN, NIH Roadmap, qHTS, NCGC
Take `O=C(N/N=C/c1cc([N+](=O)[O-])ccc1N1CCNCC1)c1ccc([N+](=O)[O-])cc1`: the “activity, negative = inhibition” value is 5.34% (inactive). Still for that read-out and setting: the result for `c1ccc(-c2nnc(SCCC3OCCCO3)o2)cc1` reads -12.2% (inactive). On to `N#Cc1ccc(-c2ccccc2)nc1SCC(=O)c1cccc(Cl)c1`, for which the “activity, negative = inhibition” value was 21.1% (inactive). Regarding `COc1ccc(-n2c(=O)c(-c3ccc(F)cc3)nc3cncnc32)cc1`, the “activity, negative = inhibition” value was -30.6% (inactive). Consider `COC(=O)c1cc(NS(=O)(=O)c2ccc(N3CCCCC3)c([N+](=O)[O-])c2)cc(C(=O)OC)c1`, for which the AC50 was 2 µM (active). The same measure, in the same setting: the result for `CN(C)Cc1cc(C(F)(F)F)ccc1C(O)(c1ccccc1)c1ccccc1` reads 0.794 µM (active); that for `Cc1ccc(CNC(=O)C2CCCN2C(=O)NCc2ccccc2)cc1` (configuration not stated), 3.55 µM (active).

For the molecule `Oc1ccc2ccccc2c1CN(Cc1c(O)ccc2ccccc12)C1CCCCC1`, the “activity, negative = inhibition” value was -12% [at 11.4 µM] (inactive).

In the case of `CC1CCC(=NNC(=O)Cc2ccccc2)CC1` (configuration not stated), the “activity, negative = inhibition” value was -1.06% [at 2.29 µM] (inactive). Regarding `CC(=O)NCCNc1ncnc2ccc(-c3ccccc3C(F)(F)F)cc12`, the AC50 is 6.31 µM (active).

With `O=c1oc2cc(N=Cc3ccc4c(c3)OCO4)ccc2c2ccccc12`, the AC50 is 3.98 µM (active). With `COc1ccc(Oc2ncc3nc(CCc4ccccc4)c(=O)n(CCC#N)c3n2)cc1`, the AC50 – broadly, the midpoint of the concentration-response curve, whichever way the signal moves – is 1.58 µM (active). Same read-out and setting: the result for `COc1ccc(Oc2ncc3nc(C)c(=O)n(C[C@H]4CCCO4)c3n2)cc1` reads 3.98 µM (active). As for `O=C(O)c1c[nH]c2c(ccc3[nH]cc(C(=O)O)c(=O)c32)c1=O`, the activity, negative = inhibition was -16.3% [at 11.4 µM] (inactive). Consider `CC(C)(C)c1ccc(OC(=O)Cn2c(C(F)(F)F)nc3ccccc32)cc1`, for which the “activity, negative = inhibition” value is 23% (inactive). `O=C(c1ccccc1)[C@H](Nc1ccc2ccccc2c1)c1ccccc1`: the AC50 is 3.16 µM (active). Still for that read-out and setting: the result for `COC(=O)c1c(NC(=O)Cn2cc([N+](=O)[O-])cn2)sc2c1CCC2` reads 14.1 µM (active); that for `O=C(CCCCn1c(=O)c2ccccc2n(CC(=O)NC2CCCC2)c1=O)NC1CCCC1`, 5.01 µM (active). With `COc1ccc(Cc2nnc(NC(=O)c3ccco3)s2)cc1`, the “activity, negative = inhibition” value is 13.7% (inactive).

As to `N#Cc1cccc(-c2nc3cnc(N4CCOCC4)nc3n(C[C@H]3CCCO3)c2=O)c1`, the “activity, negative = inhibition” value is -0.471% (inactive). With `CCN1CCN(S(=O)(=O)c2ccc(Cl)c(C(=O)Nc3nnc(CC(C)C)s3)c2)CC1`, the AC50 was 14.1 µM (active).

As to `Cc1ccc(C(=O)NC(=S)Nc2cc(C(F)(F)F)ccc2Cl)cc1`, the “activity, negative = inhibition” value is 0.666% (inactive).

Consider `Cc1ccc(NC(=O)C(=O)NCc2ccc(/C=C(/C#N)C(=O)NCc3cccnc3)o2)cc1`, for which the AC50 is 1.41 µM (active). For `CC1CCN(C(=O)CSc2nc3cccnc3n2C)CC1`, the “activity, negative = inhibition” value is -6.97% (inactive). On the same count and under the same terms, the same measure for `CC(C)CCOc1ccc(NC(=O)C2OC3OC(C)(C)OC3C3OC(C)(C)OC23)cc1` (configuration not stated): -3.7% [at 2.29 µM] (inactive); for `N=C(N)CCNC(=O)[C@@H]1CCC(N)=N1`: -7.02% [at 11.4 µM] (inactive). For the molecule `CC(=O)c1cc(C#N)c(Oc2ccc(F)cc2)nc1C`, the “activity, negative = inhibition” value is -27.3% (inactive). Take `Cc1cc(C)nc(Nc2n[nH]c(-c3cccc4ccccc34)n2)n1`: the AC50 is 14.1 µM (active). For the molecule `CC(=O)c1ccc(-n2nnnc2SCC(=O)Nc2cccc(NC(=O)c3ccco3)c2)cc1`, the AC50 was 3.98 µM (active). Still for that read-out and setting: the result for `C/C(CCC(=O)OC[C@@H]1O[C@H](C#Cc2ccccc2)C=C[C@@H]1Oc1ccc(C)cc1)=N/O[C@@H](C)CN1CCCCc2nc(C)c(C)cc21` reads 3.16 µM (active). As for `Cc1cc(C)c2c(SCc3ccc(Cl)cc3Cl)nc(N)nc2n1`, the activity, negative = inhibition was 19.4% [at 11.4 µM] (inactive). Still for that read-out and setting: the same measure for `COC(=O)CNC(=O)CCCCC(=O)NCC(=O)OC`: 2.89% (inactive). On to `CC(=O)c1cc(C#N)c(Oc2cccc(C(F)(F)F)c2)nc1C`, for which the “activity, negative = inhibition” value was -25% (inactive). The same measure, in the same setting: the result for `CC(C)OC(=O)CSc1nc(-c2ccc(F)cc2)nc2ccc(F)cc12` reads -10.7% (inactive); that for `CCCCCCCCCCCCC(=O)N1CCCC[C@H]1CNC(=O)[C@@H](N)CCCCN`, -26.5% (inactive).

`COC(=O)c1[nH]c2ccc(Br)cc2c1NC(=O)Oc1ccccc1`: the “activity, negative = inhibition” value was 10.3% [at 2.29 µM] (inactive). Consider `COCC(=O)N1CCC2(CC1)CN(C(=O)Nc1ccc(OC)cc1)C2`, for which the “activity, negative = inhibition” value was -11.2% (inactive). In the case of `COCCn1c(=O)c(-c2ccc(Cl)cc2)nc2cnc(Nc3ccccc3)nc21`, the “activity, negative = inhibition” value is -29.4% (inactive). Still for that read-out and setting: the result for `CCCN(CCC)CCNC(=O)C1CCCN(S(=O)(=O)c2ccc3c(c2)oc(=O)n3C)C1` (configuration not stated) reads -19.5% (inactive); that for `Cc1ccc2nc(-c3ccc(NC(=O)c4ccc(N)cc4)c(S(=O)(=O)O)c3)sc2c1`, -13.7% [at 11.4 µM] (inactive). As to `O=C1C[C@@H](O)[C@@H](O)[C@@H]2[C@H]3C(=O)N(c4ccc(F)cc4F)C(=O)[C@@H]3CC[C@@H]12`, the activity, negative = inhibition is -8.71% [at 11.4 µM] (inactive).

On to `N#C[C@H](c1ccccc1)N1CCCN([C@@H](C#N)c2ccccc2)C1c1ccccc1O` (some centres not stated), for which the activity, negative = inhibition is -24.5% [at 11.4 µM] (inactive).

As for `COc1ccccc1COC(=O)Nc1c(C)nn(C)c1Cl`, the AC50 is 15.8 µM (active).

Turning to `C=CCSc1nnc2c(n1)OC(c1c(C)[nH]n(-c3ccccc3)c1=O)Nc1ccccc1-2` (configuration not stated), the AC50 is 14.1 µM (active). With `CS(=O)(=O)Nc1cccc(-c2cncnc2Nc2ccccc2)c1`, the concentration at half-maximal activity (AC50) is 0.501 µM (active). Take `CCOc1ccc(NC2=NCC(=O)N2Cc2cccs2)cc1`: the AC50 is 17.8 µM (active). Consider `COc1ccc(CNc2ncnc3ccc(-c4ccccc4OC)cc23)c(OC)c1`, for which the AC50 was 2 µM (active).

As for `Nc1nnc(SCCOc2cccc(Br)c2)s1`, the AC50 is 12.6 µM (active). For the molecule `COc1ccc(N(CC(=O)NN=C2CCCC2)S(=O)(=O)c2ccccc2)cc1`, the AC50 was 2.82 µM (active). On to `C=CCSc1nnc(NC(=O)COc2ccc3ccccc3c2)s1`, for which the “activity, negative = inhibition” value was -10.4% (inactive). On to `Cc1ccccc1/C=C\C1=NCCN1`, for which the AC50 entry was “inactive”. On the same count and under the same terms, the same measure for `Clc1ccccc1-c1cncnc1NCc1cccs1`: 0.501 µM (active).

The values above are taken from PubChem BioAssay AID1851 (National Center for Advancing Translational Sciences (NCATS), 2009).
